Rows were chosen to be rich in hits. Some 2.4% of all compounds tested hit in one or more screens of this group.
Mito fusion yeast: qHTS Assay for Small Molecule Inhibitors of Mitochondrial Division or Activators of Mitochondrial Fusion | S. cerevisiae fusion-defective mutant growth rescue, CellTiterGlo 48 h | Potency, µM (doses to about 46.1 µM), for the others: at the highest dose growth rescue (activation), most hits filed as activators | 0.23% of 320,000 active | AID 485298, 2010; also: % of control where 0% means no effect; nearly all actives have a fitted effect of over 45% in size
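Growth-rescue viability read-out: after 48 h at the non-permissive 37C in glycerol/ethanol YPEG, yeast mitochondrial fusion mutants are measured by CellTiterGlo luminescence; compounds (23 nl pinned per well) restoring growth score as division inhibitors or fusion activators.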
FUS suppressor: qHTS for Suppressors of FUS Proteinopathy: Primary screen using FUS-linked yeast assay; Potency, µM (doses to about 76.6 µM), hits mostly activators; AID 1347120, 2019; 0.24% of 390,000 active; S. cerevisiae FUS-expressing, growth rescue, OD600, 24 h;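 also: plate controls were DMSO vehicle for no effect and reference control for full effect; nearly all actives have a fitted effect of over 55% in size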
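Yeast expressing FUS under galactose induction, OD 0.005 in 2% galactose medium; compounds in a dilution series, 24 h at 30C. Growth rescue by absorbance at 600 nm; CP55940 positive control, DMSO negative.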
A-T KAP1 phos: qHTS Assay for Identifying a Potential Treatment of Ataxia-Telangiectasia | F2112 A-T fibroblasts, KAP-1 phosphorylation AlphaLISA; neocarzinostatin DNA damage 30 min before lysis | Potency, µM (titrated, usually from 57.5 µM), for inactives: at the highest dose activation, hits mostly activators | 0.19% of 320,000 active; also: % of control where 0% means no effect; nearly all actives have a fitted effect of over 45% in size
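ATM-like activity read as KAP-1 phosphorylation via AlphaLISA donor/acceptor antibody pairs after lysis and 6 hr at 25C. Cells were ATM-null patient fibroblasts (F2112, hTERT), dosed 60 min, then exposed to the DSB inducer NCS for 30 min.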
TDP-43 yeast inh: qHTS of TDP-43 Inhibitors; Potency, µM (doses to about 46.1 µM), without a hit: at the top dose growth rescue (activation), hits mostly activators; TDP-43 expressing yeast growth rescue, BacTiter-Glo, 24 h; 1.8% of 410,000 active; also: % of control where 0% means no effect; nearly all actives have a fitted effect of over 50% in size
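Cell-based yeast growth screen: TDP-43 expression induced in galactose, inoculum OD600=0.02 after raffinose pregrowth to mid-log. Read-out BacTiter-Glo luminescence at 24 hr, 30 deg C; inhibition of toxicity seen as signal increase.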
Abeta rescue: qHTS for compounds that reverse cellular toxicity of Amyloid beta (A-beta) peptide in yeast: Primary Screen; yeast expressing A-beta42, growth rescue, OD600, 48 h; response scale: 0% DMSO, 100% iron-clioquinol control; Potency, µM (top dose mostly 46.1 µM), hits mostly activators; 0.063% of 410,000 active; AID 1347071, 2019; also: nearly all actives have a fitted effect of over 55% in size
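Yeast A-beta toxicity model in growth medium with pinned compounds, 48 h at 30 C; growth read as absorbance at 600 nm. Normalized to FeCl3/clioquinol equimolar mix (positive) and DMSO (negative).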
aSyn rescue: qHTS of alpha-syn Inhibitors; Yeast expressing alpha-synuclein, growth rescue, BacTiter-Glo, 24 h; 0.14% of 370,000 active; Potency, µM (highest dose often 46.1 µM), for inactives: top-dose growth rescue (activation), most hits filed as activators; also: % of control where 0% means no effect; nearly all actives have a fitted effect of over 65% in size
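Screening used galactose-induced yeast with toxic alpha-synuclein levels, exposed to compound for 24 hr at 30 deg C. Cell growth, read with BacTiter-Glo luminescence, gave the measured signal.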
An asterisk follows results filed as active; i = inactive; u = inconclusive; x = not tested or not shown. Calls follow the shape of the dose curve; as a rule, active = well fitted curve in the direction sought with a large enough effect; inconclusive = small, poorly fitted or top-dose-only effect, or another doubt; inactive = no such curve, though single readings can be large; an effect the other way counts as inactive or inconclusive. Potency is read from the fitted curve at half-maximal effect.

SMILES	Mito fusion yeast	FUS suppressor	A-T KAP1 phos	TDP-43 yeast inh	Abeta rescue	aSyn rescue
COc1ccc(CN(CC#Cc2ccccc2)Cc2ccccc2)c(OC)c1	x	i	x	x	x	x
O=C(Nc1ccccc1Cc1ccccc1)c1ccccc1F	u	i	9%	u	2.5µM*	-4%
CC(C)(C)C(=O)Nc1ccccc1C(=O)NCc1cccnc1	7%	i	-2%	4%	i	1%
O=C(c1c[nH]c(C(=O)C(Cl)(Cl)Cl)c1)c1ccc(F)cc1F	-7%	i	-17%	6%	i	1%
CCC(CC)NC(=O)O[C@H]1CC[C@@]23CCCN2C(=O)CCC[C@H]3[C@H]1C	x	i	x	x	x	x
COc1cccc(C(=O)N2CCC(c3nc4ccccc4s3)CC2)c1	x	i	x	0%	i	x
COc1cc(OC)c(Nc2c3c(nc4nc(-c5cccs5)nn24)CCCC3)cc1Cl	x	i	x	u	i	x
Cc1cccc(OCCCC(=O)NNC(=O)c2ccccn2)c1	6%	i	3%	22µM*	u	u
COc1ccc(OCC(=O)NCc2ccc(Cl)cc2)cc1	-1%	i	13%	28%	i	20%
COc1ccc2c(c1)c(C(C)=O)c(C)n2CCc1ccc(OC)c(OC)c1	-6%	i	-8%	20µM*	i	2%
CCCCn1c(CNC(=O)c2ccc(OC)cc2)nnc1SCC(=O)Nc1ccccc1	x	i	x	9%	i	x
CC(Cl)C(=O)N1CCC(C(=O)NCC2COc3ccccc3O2)CC1 (stereo not drawn)	x	i	x	x	x	x
CCOC(=O)N1CCN(c2nc3ccccc3n3cnnc23)CC1	25µM*	i	0%	14%	i	3%
Cc1ccc(C(C)C)c(OCC(=O)NCC2(N3CCOCC3)CCCCC2)c1	x	i	x	8%	i	x
c1ccc(C2CC(c3cccs3)=NN2c2ccccc2)cc1 (stereo not drawn)	9%	i	20µM*	-1%	i	u
COC(=O)c1ccc(NC(=S)NCCc2cccc(C)c2)cc1	26%	i	6%	8.9µM*	i	-7%
COc1ccc(C2SCCN2C(=S)Nc2ccc(Cl)cc2)cc1 (stereo not drawn)	20%	x	0%	1%	i	-13%
NC(=O)N\N=C/C=C/C=C/c1ccc(F)cc1	-4%	i	-1%	21%	i	1%
N#C/C(=C(/O)COC(=O)Cc1c[nH]c2ccccc12)c1nc2ccccc2[nH]1	1%	35µM*	-1%	0%	u	0%
O=C(CSc1nnc(COc2ccccc2)n1Cc1ccco1)Nc1ccc(OCc2ccccc2)cc1	x	i	x	x	x	x
O=C1OCC(c2ccccc2)=C1c1ccccc1	6%	i	3%	18µM*	i	-2%
CCOC(=O)[C@@H]1[C@H]2COc3ccccc3[C@@H]2N2C(=O)N(c3ccc(Cl)cc3)C(=O)[C@@]12C	9%	i	7%	0%	i	3%
Cc1ccc(NC(=O)CN(C)S(=O)(=O)c2cccc3nsnc23)cc1	-2%	i	6%	24%	i	1%
CN(C)c1ccc(/C=C2\C(=O)/C(=C/c3ccc(N(C)C)cc3)c3ccccc32)cc1	x	x	x	x	x	-16%
CCC(=O)NC(c1ccco1)c1cc(Cl)c2cccnc2c1O (stereo not drawn)	9%	i	2%	17%	i	11µM*
SMILES	Mito fusion yeast	FUS suppressor	A-T KAP1 phos	TDP-43 yeast inh	Abeta rescue	aSyn rescue
Cc1cscc1-c1ccc(C(=O)Nc2c(C)cccc2C)o1	x	i	x	14µM*	i	29%
Cc1ccn2c(=O)nc(SCC(=O)NCc3ccccc3)nc2c1	-3%	i	0%	19%	i	0%
Cc1ccc(NC(=O)c2cc(C(C)(C)C)nn2Cc2ccccc2)cc1	2%	i	4%	26%	i	-15%
COC(=O)[C@]1(CC(C)C)N[C@H](c2ccc(-c3ccc(F)cc3)c(OC)c2)[C@@H]2C(=O)N(C)C(=O)[C@@H]21	24%	28µM*	9%	30%	i	-7%
COc1ccc(C(=O)NCCc2csc(-c3ccc(Cl)cc3)n2)c(OC)c1	x	u	x	20µM*	i	x
N#CCC[C@@H]1CC[C@]2(CCCN(C(=O)c3cccnc3)C2)O1	x	i	x	x	x	x
O=C(OCn1nnc2ccccc2c1=O)c1ccc2ncsc2c1	-2%	i	5%	11µM*	i	u
O=c1[nH]c(S)nc2sc3c(c12)CCCC3	-2%	i	-2%	-5%	i	-5%
COC(=O)c1nn(-c2ccc(OC)cc2)c(=O)cc1O	1.6µM*	i	8%	-6%	i	3%
C[C@H]1[C@@H](OC(=O)NCCc2ccccc2)CC[C@@]23CCCN2C(=O)CCC[C@@H]13	x	i	x	x	x	x
Cc1cccc(Nc2nc(NCc3ccco3)nc(N3CCOCC3)n2)c1	-16%	i	-2%	13µM*	i	13%
COc1cccc(C(=O)Nc2cc(NC(=O)c3cccs3)ccc2C)c1	2%	i	4%	11%	i	-1%
O=C(c1ccc(F)cc1)N1c2ncnn2C2(CCCCC2)[C@@H]2CCCC[C@@H]21	x	i	x	u	i	x
COC(=O)c1ccc(-c2ccc3c(c2)[C@]2(CCC[C@@H](O)[C@@H]2NC(=O)CCc2ccccc2)C(=O)N3Cc2ccccc2)cc1	x	i	x	x	x	x
CCOC(=O)c1sc2ncn(CC(=O)Nc3ccc(C)cc3Br)c(=O)c2c1C	x	i	x	12%	i	x
Nc1nc2ccccc2cc1C(=O)NCCCCc1ccccc1	x	i	x	28µM*	u	-40%
c1nc(N2CCOCC2)c2c3c(sc2n1)CCCC3	9%	i	4%	15%	i	5%
CCc1cccc(Nc2c3c(nc4ncnn24)CCC3)c1	17%	i	-3%	18µM*	i	2%
Cc1ccc(NC(=O)c2cc3ccccc3oc2=N)cc1	6%	i	u	1%	i	-12%
CC(C)Oc1ccc(F)cc1-c1cc(C(=O)NCc2cccs2)[nH]n1	x	u	x	35µM*	i	28%
CCCCNc1nc2c(c(=O)n(Cc3ccc(Cl)c(Cl)c3)c(=O)n2C)n1C	x	i	x	u	u	x
COc1cc(C=Nn2c(-c3n[nH]c4c3CCC4)n[nH]c2=S)ccc1OCc1ccccc1	x	i	x	x	x	x
CCOC(=O)N1CCN(c2ncc3c(n2)CC(c2ccc(Cl)cc2)CC3=O)CC1 (stereo not drawn)	x	i	x	13µM*	i	2%
Cc1onc(-c2ccccc2)c1C(=O)N/N=C/c1ccc([N+](=O)[O-])s1	11µM*	x	6%	-9%	i	-52%
CC1(C(=O)NCCCNc2ncc(C(F)(F)F)cc2Cl)C=CCN1C(=O)c1ccccc1 (stereo not drawn)	-3%	i	20%	19%	i	1%
